The values that follow come from PubChem BioAssay (Tox21).

The structures appear in SMILES notation. “And” between values parts separate entries of the source, which are not always exact repeats. Equal entries are not always repeated. Inconclusive results are not listed. A call without a number means that no potency is given here. More than one record can exist for a structure, and the calls need not agree. The source made the active and inactive calls. The call rests on the fitted dose curve.
Potency means the concentration at half of the fitted maximal effect.

This test is described as follows: Nuclear factor erythroid 2-related factor 2/antioxidant responsive element (Nrf2/ARE) small molecule agonists: luciferase reporter gene qHTS assay in human keratinocytes (AID 1919969). Further: nearly all actives have a fitted effect of over 35% in size. The following applies: KeratinoSens HaCaT ARE-luciferase, luminescence, 24 h; series mostly up to 92.4 µM. The text has this:
National Center for Advancing Translational Sciences [NCATS]
Division of Preclinical Innovation [DPI]
U.S. Environmental Protection Agency [EPA]
National Institutes of Environmental Health Sciences [NIEHS]
National Toxicology Program [NTP]
U.S. Food and Drug Administration [FDA]
Oxidative stress has been implicated in the pathogenesis of a variety of diseases ranging from cancer to neurodegeneration. The antioxidant response element (ARE) signaling pathway plays an important role in the amelioration of oxidative stress. The KeratinoSens (Givaudan, Switzerland) is an in vitro test method which quantifies luciferase induction as a measure of activation of Keap1-Nrf2-antioxidationt/electrophile response element (ARE) dependant pathway in HaCaT human keratinocytes stably transfected with a selectable plasmid. The KeratinoSens assay is a cell-based assay with a reporter cell line to detect potential skin sensitizers by their ability to induce the Nrf2/ARE-response. The activation of the report gene under culture conditions can be detected by ONE-Glo Luciferase Assay System (Promega, Madison, WI). This cell line has been used to screen the Tox21 10K compound library to identify agonists that induce oxidative stress. The cytotoxicity of the Tox21 compound library against the KS-ARE cell line was tested in parallel by measuring the cell viability using CellTiter- Fluor assay system (Promega, Madison, WI) in the same wells.
HaCaT derived cell line KeratinoSens were dispensed at 1,500 cells/5uL/well in 1536-well white wall/solid bottom plates using a Multidrop Combi (ThermoFisher Scientific, Waltham, MA) dispenser. After the assay plates were incubated at 37 C/5% CO2 for 5 h, 23 nL of compounds dissolved in DMSO, positive controls or DMSO only was transferred to the assay plate by a pintool workstation (Kalypsys, San Diego, CA). The plates were incubated at 37 C/5% CO2 for 23 h, followed by addition of 1uL/well of CellTiter-Fluor reagent into the assay plates using a Flying Reagent Dispenser (Aurora Discovery, San Diego, CA) for cell viability readout that measures cytotoxicity. After 1 h incubation at 37 C/5% CO2 the fluorescence intensity was measured using a ViewLux (PerkinElmer, Shelton, CT) plate reader. Then 4uL/well of One-Glo were added using a Flying Reagent Dispenser. After the plates were incubated at room temperature for 30 min, the luminescence intensity in the assay plates was measured using ViewLux plate reader.
On to `O=C(NCc1cccnc1)Nc1ccc([N+](=O)[O-])cc1`, for which the Potency result is “inactive”.

Take `C[C@]12CC[C@H]3[C@@H](CCC4=CC(=O)CC[C@@H]43)[C@@H]1CC[C@@H]2O`: the Potency entry is “inactive”.

On to `N#Cc1ccc(O)cc1`, for which the Potency entry was “inactive”.

Consider `CN1CC[C@]23c4c5ccc(O)c4O[C@H]2[C@@H](O)CC[C@H]3[C@H]1C5`, for which the Potency entry is “inactive”.

`CC(Cl)Cl`: the Potency is 5.84 µM (active).

With `COc1cc2c(cc1OC)[C@@]13CCN4CC5=CCO[C@H]6CC(=O)N2[C@H]1[C@H]6[C@H]5C[C@H]43`, the Potency result is “inactive”.

For `COP(=S)(OC)SCn1nnc2ccccc2c1=O`, the Potency was 53.4 µM (active) and 68.6 µM (active).

On to `Nc1cccc(Cl)c1`, for which the Potency result is “inactive”.

Take `CCC[CH2][Sn]([Cl])([CH2]CCC)[CH2]CCC`: the Potency was 244 nM (active) and 486 nM (active).

Turning to `CCCC[n+]1ccccc1C`, the Potency result was “inactive”.

As for `COP(=S)(OC)Oc1cc(Cl)c(Cl)cc1Cl`, the Potency was 68.1 µM (active).

As for `CC(=O)C=C(C)C`, the Potency entry was “inactive”.

As to `CNC(=O)Oc1cccc2c1OC(C)(C)O2`, the Potency entry is “inactive”.

As for `CCc1cccc(C)c1N(C(=O)CCl)C(C)COC` (stereo not given), the Potency is 57.6 µM (active).

For `ClCC(Cl)CCl`, the Potency entry is “inactive”.

In the case of `CC1COC2(c3ccccc3Cl)c3cc(Cl)ccc3NC(=O)CN12` (stereo not given), the Potency result was “inactive”.

With `CCN(CC)C1CCCCC1`, the Potency entry was “inactive”.

As to `CC(=O)C(C)(C)C`, the Potency entry is “inactive”.

For the compound `O=C(CCl)c1ccc(Cl)cc1Cl`, the Potency was 60.8 µM (active) and 11.9 µM (active).

In the case of `CC(C)CCCCCOC(=O)c1ccccc1C(=O)OCCCCCC(C)C`, the Potency entry was “inactive”.

For `O=P1(NCCCl)OCCCN1CCCl` (stereo not given), the Potency result was “inactive”.

`C=CCOC(Cn1ccnc1)c1ccc(Cl)cc1Cl` (stereo not given): the Potency is 15.4 µM (active) and 24.3 µM (active) and 8.41 µM (active).

Turning to `Nc1c(Cl)c(Cl)nc(C(=O)O)c1Cl`, the Potency entry is “inactive”.

Consider `CNC(=O)Oc1cccc2ccccc12`, for which the Potency result is “inactive”.

For `[O]=[Cr][O][Cr]=[O]`, the Potency result is “inactive”.

`CCCCc1c(C)nc(NCC)[nH]c1=O`: the Potency entry is “inactive”.

For the compound `CCN(CC)N=O`, the Potency result is “inactive”.

Take `BrC(Br)Br`: the Potency result was “inactive”.

Turning to `CC(C)OC(=O)Nc1cccc(Cl)c1`, the Potency entry is “inactive”.

Consider `COCC(=O)N(c1c(C)cccc1C)C(C)C(=O)OC` (stereo not given), for which the Potency result is “inactive”.

For `COP(=O)(CCC(=O)NCO)OC`, the Potency result is “inactive”.

`OCC(Cl)CCl` (stereo not given): the Potency result is “inactive”.

`COC[C@@H](NC(C)=O)C(=O)NCc1ccccc1`: the Potency entry is “inactive”.

With `CCOC(=O)CC(SP(=O)(OC)OC)C(=O)OCC` (stereo not given), the Potency entry was “inactive and 61.1 µM (active)”.

With `O=Cc1ccco1`, the Potency entry is “inactive”.

As to `CCCCCCCCCl`, the Potency entry was “inactive”.

`Nc1ccc2ccccc2c1`: the Potency was 37.2 µM (active) and 27.3 µM (active).

Regarding `CC(C)(C)C(=O)C(Cl)Cl`, the Potency result is “inactive”.

On to `CCCCCCCCCCCCn1cc[n+](C)c1`, for which the Potency entry is “inactive”.

For `O=C(CBr)c1ccc(O)cc1`, the Potency was 68.6 µM (active).
